Measurements published in PubChem BioAssay AID1159580 (chemical genetic matrix, 2015).
“And” between values parts separate entries of the source, which are not always exact repeats. Equal values may be shown once. Among all 5,500 compounds or so, about 2,000 (36%) were called active. Roughly 18% stayed inconclusive and do not appear here. Cut-off read from the data, not from the text of the source: active = normalized growth mostly below about 0.91 (no sharp cut-off); inconclusive = no clear call, values can overlap the other calls; inactive = mostly above about 0.92. Some of the results follow.

Experiment: chemical genetic growth profiling, strain panel (AID 1159580);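 note: tested at 20 µM; growth read once vehicle control cultures reached saturation at 30 °C; 1 = growth at the plate median or of vehicle wells; lower values mean less growth of the strain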
Settings: S. cerevisiae deletion strains, growth OD

Measured: normalized growth

C[C@@H]1O[C@@H](O[C@H]2C[C@@H](O)[C@]3(CO)C4C(CC[C@]3(O)C2)[C@@]2(O)CC[C@H](C3=CC(=O)OC3)[C@@]2(C)C[C@H]4O)[C@H](O)[C@H](O)[C@H]1O (some centres not stated)
inactive: locus YAL021C, strain ccr4, active compounds read low 1.01 | locus YAL026C, strain drs2, active compounds read low 1.02 | locus YAL030W, strain snc1, active compounds read low 1.03 | locus YBL061C, strain skt5, active compounds read low 1.02 | locus YBR009C, strain hhf1, active compounds read low 1.04 | locus YBR021W, strain FUR4, active compounds read low 1.05 | locus YBR023C, strain chs3, active compounds read low 1.03 | locus YBR171W, strain sec66, active compounds read low 1.04 | locus YBR229C, strain ROT2, active compounds read low 1.02 | locus YBR231C, strain swc5, active compounds read low 1.01 | locus YBR279W, strain paf1, active compounds read low 1.02 | locus YCL011C, strain gbp2, active compounds read low 1.02 | locus YCL016C, strain dcc1, active compounds read low 1.04 | locus YCL029C, strain bik1, active compounds read low 0.99 | locus YCL061C, strain MRC1, active compounds read low 1.01 | locus YCL069W, strain vba3, active compounds read low 1.03 | locus YCR088W, strain abp1, active compounds read low 1.02 | locus YDL005C, strain med2, active compounds read low 1.02 | locus YDL035C, strain GPR1, active compounds read low 1.05 | locus YDL040C, strain nat1, active compounds read low 1.02 | locus YDL074C, strain BRE1, active compounds read low 1.04 | locus YDL101C, strain DUN1, active compounds read low 1.02 | locus YDL185W, strain tfp1, active compounds read low 1 | locus YDL192W, strain arf1, active compounds read low 0.994 | locus YDR001C, strain nth1, active compounds read low 1.02 | locus YDR069C, strain doa4, active compounds read low 0.997 | locus YDR101C, strain arx1, active compounds read low 0.994 | locus YDR137W, strain rgp1, active compounds read low 1.02 | locus YDR159W, strain sac3, active compounds read low 1 | locus YDR162C, strain NBP2, active compounds read low 1.03 | locus YDR195W, strain ref2 1.01 | locus YDR297W, strain sur2, active compounds read low 1.02 | locus YDR318W, strain mcm21, active compounds read low 0.998 | locus YDR334W, strain swr1, active compounds read low 1.03 | locus YDR335W, strain msn5, active compounds read low 1.03 | locus YDR388W, active compounds read low 0.992 | locus YDR392W, strain spt3, active compounds read low 0.981 | locus YDR502C, strain sam2, active compounds read low 0.989 | locus YEL003W, strain gim4, active compounds read low 1.03 | locus YEL037C, strain rad23, active compounds read low 1.03 | locus YEL061C, strain CIN8 (second series), active compounds read low 1.03 | locus YEL061C, strain CIN8, active compounds read low 1.02 | locus YER015W, strain faa2, active compounds read low 1.02 | locus YER016W, strain bim1, active compounds read low 1.01 | locus YER110C, active compounds read low 0.985 | locus YER111C, strain swi4, active compounds read low 1.02 | locus YER155C, strain BEM2 (second series), active compounds read low 1.01 | locus YER155C, strain BEM2, active compounds read low 1.01 | locus YER167W, strain BCK2, active compounds read low 1.03 | locus YFR010W, strain ubp6, active compounds read low 1.03 | locus YGL078C, strain dbp3, active compounds read low 0.992 | locus YGL086W, strain mad1, active compounds read low 0.996 | locus YGL167C, strain pmr1, active compounds read low 1.03 | locus YGL173C, strain kem1, active compounds read low 1.02 | locus YGL227W, strain vid30, active compounds read low 1.03 | locus YGL240W, strain doc1, active compounds read low 0.997 | locus YGL248W, strain PDE1, active compounds read low 1.02 | locus YGL253W, strain hxk2, active compounds read low 1.01 | locus YGR135W, strain pre9, active compounds read low 1.01 | locus YGR252W, strain gcn5, active compounds read low 0.98 | locus YHR013C, strain ard1, active compounds read low 1.04 | locus YHR027C, strain rpn1, active compounds read low 1.02 | locus YHR030C, strain SLT2, active compounds read low 1.02 | locus YHR079C, strain IRE1 (second series), active compounds read low 0.987 | locus YHR079C, strain IRE1, active compounds read low 1.02 | locus YHR094C, strain hxt1, active compounds read low 0.983 | locus YHR129C, strain ARP1, active compounds read low 1.02 | locus YHR142W, strain chs7, active compounds read low 1.04 | locus YHR200W, strain rpn10, active compounds read low 0.999 | locus YIL066C, strain RNR3, active compounds read low 1.05 | locus YIL073C, strain SPO22, active compounds read low 0.981 | locus YIL125W, strain kgd1, active compounds read low 0.994 | locus YIR030C, strain dcg1, active compounds read low 0.991 | locus YJL092W, strain hpr5, active compounds read low 1.02 | locus YJL095W, strain BCK1 (second series), active compounds read low 1.05 | locus YJL095W, strain BCK1, active compounds read low 1.03 and 1.01 | locus YJL115W, strain asf1, active compounds read low 1.03 | locus YJL129C, strain trk1, active compounds read low 1.04 | locus YJL134W, strain LCB3, active compounds read low 1.01 | locus YJL154C, strain vps35, active compounds read low 1.02 | locus YJL164C, strain tpk1, active compounds read low 1.02 | locus YJL166W, strain qcr8, active compounds read low 1.01 | locus YJL168C, strain set2, active compounds read low 0.987 | locus YJL187C, strain SWE1 (second series), active compounds read low 1.03 | locus YJL187C, strain SWE1, active compounds read low 1.02 | locus YJR043C, strain POL32, active compounds read low 1.05 | locus YJR066W, strain TOR1, active compounds read low 0.989
